Consider 40 compounds from PubChem BioAssay (NCI).

This is part of a sample that, as a whole, favours compounds with a hit. Of some 79,000 tested, about 15% had one in any assay. Unmarked numbers belong to inactive results. Calls of active or inactive are those of the source. No stated cut-off is given here; in the data, active means growth inhibition above about 70%; inactive means the rest. Where a SMILES comes first, the peptide text is derived from it. [ ]: non-standard residue; d: D form. The star is where a group is joined. mTyr = N[CH](Cc1cccc(O)c1)C(=O)O; Cbz = O=C(OCc1ccccc1)*; OBn = c1ccc(CO*)cc1

The first assay in a line: NCI Yeast Anticancer Drug Screen. Data for the mlh1 rad18 strain (AID 175). The settings on record: S. cerevisiae mlh1 rad18 strain growth inhibition; at 5.0 µM (retest, dose inferred, filed as 0.5); hits give high values. The method, boiled down: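 Genetically defined yeast (DNA repair-deficient) exposed to compounds; growth inhibition determined relative to vehicle.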
Consider `O=c1[nH]c2c([N+](=O)[O-])cc(Cl)cc2nc1/C=C(\O)c1ccc(Cl)cc1`, for which the growth inhibition is 13%.

For the compound `CCOC(=O)C1=C(N)N(S(=O)(=O)c2ccc(C)cc2)CCC(C(=O)OC)=C1`, the growth inhibition was -2%.

Consider `CC(C)=CC(=O)OC(CCCc1ccccc1)c1ccc2c(c1)OCO2` (centres undefined), for which the growth inhibition was 2%.

On to `OCCN(CCO)c1cc(/C=C/c2ccnc3ccccc23)nc2ccccc12`, for which the growth inhibition is 9%.

Consider `CCCCCCCCCCCC(=O)OCC1CO1` (centres undefined), for which the growth inhibition is -16%.

For the compound `CCCCCCCCCCCCCCCCCC1=NCCN1`, the growth inhibition is -1%.

Turning to `CC(=O)OCC1OC(OC2C=C(O[Si](C)(C)C)C[C@H]3C(=O)C=CC(=O)[C@@H]23)C(OC(C)=O)C(OC(C)=O)C1OC(C)=O` (some centres undefined), the growth inhibition was 3%.

For the compound `C[C@]12CC[C@H]3[C@@H](CCC4=CC(=O)CC[C@@]43C)[C@@H]1CC[C@@H]2C(=O)C=O`, the growth inhibition was 27%.

Turning to `CCCCCC(O)C(C)CO` (centres undefined), the growth inhibition is -1%.

`CC(=O)Oc1ccc(-c2ccccc2)cc1Br`: the growth inhibition was 11%.

As for `COC(=O)C(Cc1cccc(O)c1)NC(=O)C(CC(=O)OCc1ccccc1)NC(=O)OCc1ccccc1` (centres undefined) (Cbz-Asp(OBn)-[mTyr]-OMe; configuration not given here), the growth inhibition is -4%.

For the compound `CCC(CO)Nc1nc2cc(Br)ccc2c2ccc(Br)cc12` (centres undefined), the growth inhibition was 18%.

For the compound `Cc1cc(Br)ccc1NC(=O)/C=C/C(=O)O`, the growth inhibition was 0%.

For the compound `CCO/C=C1N=C(/C=C/c2ccccc2Cl)OC/1=O`, the growth inhibition was -2%.

In the case of `O=S(=O)(Nc1ccccc1C(F)(F)F)c1ccc(F)cc1`, the growth inhibition was -13%.

Consider `N#CSCC(=O)c1ccc2ccccc2c1`, for which the growth inhibition was 57%.

With `O=[N+]([O-])/C(Cl)=C(\Nc1ccccc1)C(Cl)=C(Cl)Cl`, the growth inhibition is 83% (active).

On to `C/C(=N/NC(=O)c1ccccc1S(N)(=O)=O)C(CN1CCCCC1)C(C1=C(O)C2C=CC=CC2OC1=O)c1ccccc1` (centres undefined), for which the growth inhibition is 22%.

Consider `N#Cc1c([N+](=O)[O-])cc(C(F)(F)F)cc1[N+](=O)[O-]`, for which the growth inhibition was 92% (active).

Consider `CCCCCCCCCCCCO`, for which the growth inhibition is 12%.

As for `S=C(N/N=C/c1ccccn1)N1CC2CCC(CC2)C1`, the growth inhibition was 99% (active).

For `ClC1(c2ccccc2)c2ccccc2-c2ccccc21`, the growth inhibition is 0%.

With `Cc1ccc(SCC#CC#CCS(=O)c2ccc(C)cc2)cc1` (centres undefined), the growth inhibition is 97% (active).

Consider `CCCCCCCOc1ccc(C=O)cc1OC`, for which the growth inhibition was 1%.

Staying with this assay, now noted: S. cerevisiae mlh1 rad18 strain growth inhibition; at 50.0 µM (retest, dose inferred, filed as 5.0); hits give high values.
Take `CC12CCC(c3sc(N)c(C#N)c31)C2(C)C` (centres undefined): the growth inhibition is -9%.

In the case of `O=C1/C(=C/c2cccc(F)c2)CCCc2ccccc21`, the growth inhibition is 75% (active).

As to `CC(=O)N[C@H]1CC[C@H]2[C@@H]3CCC4=CC(=O)CC[C@]4(C)[C@H]3CC[C@]12C`, the growth inhibition is 95% (active).

Regarding `C/C(=N/O)c1ccc2c(c1)C(=NO)c1cc(/C(C)=N/O)ccc1-2`, the growth inhibition is 98% (active).

On to `Cc1cccc(N2C(c3ccccc3)c3ccc(C)cc3NS2=O)c1` (centres undefined), for which the growth inhibition was -7%.

`[Pt].c1ccc(P(CCP(CCP(c2ccccc2)c2ccccc2)CCP(c2ccccc2)c2ccccc2)c2ccccc2)cc1`: the growth inhibition is 89% (active).

Consider `Cc1cc(I)ccc1NC(=S)Nc1ccccc1F`, for which the growth inhibition is 68%.

Consider `FC(F)(F)c1ccccc1NC(=S)SCc1ccc(Cl)cc1`, for which the growth inhibition is 83% (active).

Take `COC(=O)C1(C)CC2C(C)(CCC3(C)C4=CC=C5C(=CC(=O)C(O)=C5C)C4(C)CCC23C)CC1O` (centres undefined): the growth inhibition is 96% (active).

Turning to `CC1CCC(=NNC(N)=O)CC1` (centres undefined), the growth inhibition is -4%.

`CCOC(=O)C(NS(=O)(=O)c1ccccc1)(C(F)(F)F)P(=O)(OCC(C)C)OCC(C)C` (centres undefined): the growth inhibition is 17%.

Take `O=[N+]([O-])c1ccc(/C=N/NC2=CS(=O)(=O)C=C2)cc1`: the growth inhibition was 2%.

For `CC(C)c1ccc2c(c1)CCC1C(C)(CNC(=O)S)CCCC21C.[Zn+2]` (centres undefined), the growth inhibition is 29%.

Turning to `Cc1ccc(N=Nc2sc(N)nc2C)cc1C`, the growth inhibition was -52%.

As to `CC(C)(C)C1CCC2c3c([nH]c4ccccc34)C3C(=O)N(c4ccc(C(=O)O)cc4)C(=O)C3C2C1` (centres undefined), the growth inhibition was 99% (active).

For `O=C(CBr)Nc1ccc(Cc2ccc(NC(=O)CBr)cc2)cc1`, the growth inhibition is 1%.

On to `O=c1[nH]c2c([N+](=O)[O-])cc(Cl)cc2nc1/C=C(\O)c1ccc(Cl)cc1`, for which the growth inhibition is 95% (active).

For the compound `CCOC(=O)C1=C(N)N(S(=O)(=O)c2ccc(C)cc2)CCC(C(=O)OC)=C1`, the growth inhibition was -3%.

For the compound `CC(C)=CC(=O)OC(CCCc1ccccc1)c1ccc2c(c1)OCO2` (centres undefined), the growth inhibition was 14%.

Regarding `OCCN(CCO)c1cc(/C=C/c2ccnc3ccccc23)nc2ccccc12`, the growth inhibition was 35%.

With `CCCCCCCCCCCC(=O)OCC1CO1` (centres undefined), the growth inhibition was 3%.

On to `CCCCCCCCCCCCCCCCCC1=NCCN1`, for which the growth inhibition was 97% (active).

For the compound `CC(=O)OCC1OC(OC2C=C(O[Si](C)(C)C)C[C@H]3C(=O)C=CC(=O)[C@@H]23)C(OC(C)=O)C(OC(C)=O)C1OC(C)=O` (some centres undefined), the growth inhibition is 97% (active).

On to `C[C@]12CC[C@H]3[C@@H](CCC4=CC(=O)CC[C@@]43C)[C@@H]1CC[C@@H]2C(=O)C=O`, for which the growth inhibition was 74% (active).

As to `CCCCCC(O)C(C)CO` (centres undefined), the growth inhibition is -1%.

As to `CC(=O)Oc1ccc(-c2ccccc2)cc1Br`, the growth inhibition is 99% (active).

Consider `COC(=O)C(Cc1cccc(O)c1)NC(=O)C(CC(=O)OCc1ccccc1)NC(=O)OCc1ccccc1` (centres undefined) (Cbz-Asp(OBn)-[mTyr]-OMe; configuration not given here), for which the growth inhibition was 75% (active).

Regarding `CCC(CO)Nc1nc2cc(Br)ccc2c2ccc(Br)cc12` (centres undefined), the growth inhibition was 93% (active).

For the compound `Cc1cc(Br)ccc1NC(=O)/C=C/C(=O)O`, the growth inhibition is -16%.

Take `CCO/C=C1N=C(/C=C/c2ccccc2Cl)OC/1=O`: the growth inhibition was 86% (active).

As to `O=S(=O)(Nc1ccccc1C(F)(F)F)c1ccc(F)cc1`, the growth inhibition is 83% (active).

For `N#CSCC(=O)c1ccc2ccccc2c1`, the growth inhibition was 99% (active).

For the compound `O=[N+]([O-])/C(Cl)=C(\Nc1ccccc1)C(Cl)=C(Cl)Cl`, the growth inhibition is 99% (active).

`C/C(=N/NC(=O)c1ccccc1S(N)(=O)=O)C(CN1CCCCC1)C(C1=C(O)C2C=CC=CC2OC1=O)c1ccccc1` (centres undefined): the growth inhibition is 22%.

In the case of `N#Cc1c([N+](=O)[O-])cc(C(F)(F)F)cc1[N+](=O)[O-]`, the growth inhibition is 99% (active).

Take `CCCCCCCCCCCCO`: the growth inhibition was 55%.

For the compound `S=C(N/N=C/c1ccccn1)N1CC2CCC(CC2)C1`, the growth inhibition was 99% (active).

With `ClC1(c2ccccc2)c2ccccc2-c2ccccc21`, the growth inhibition was 94% (active).

For the compound `Cc1ccc(SCC#CC#CCS(=O)c2ccc(C)cc2)cc1` (centres undefined), the growth inhibition is 98% (active).

For `CCCCCCCOc1ccc(C=O)cc1OC`, the growth inhibition is 46%.
